According to PubChem BioAssay (Tox21):
Activity calls are given as the source filed them. The call rests on the fitted dose curve.

experiment: qHTS assay to identify small molecule agonists of the sonic hedgehog signaling (Shh) pathway (AID 1259368); settings: NIH/3T3 Gli1-Luc reporter, luciferase, 24 h, stronger effect = higher value; series mostly up to 92.4 µM;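 further: NIH/3T3-derived 3T3Gli1-Luc cells carrying a stable Gli1-driven firefly luciferase reporter; nearly all actives have a fitted effect of over 15% in size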
Description: National Center for Advancing Translational Sciences [NCATS]
NIH Chemical Genomics Center [NCGC]
U.S. Environmental Protection Agency [EPA]
National Institutes of Environmental Health Sciences [NIEHS]
National Toxicology Program [NTP]
The sonic hedgehog (Shh) pathway is essential for normal embryonic development. Dysregulation of the Shh pathway can cause severe developmental defects in organs. Therefore chemicals that interfere with the pathway are potential developmental toxicants. A cell line designated 3T3Gli1-Luc (DMB/OARSA/CFSAN/FDA, Laurel, MD), a NIH/3T3 derived clone containing stably integrated Gli1-Luc reporter is used to detect chemical interference of the Shh pathway, by changes in the expression of the firefly Luc gene under the control of the Gli1 transcriptional response element. This cell line was used to screen Tox21 libraries for identifying and prioritizing the potential developmental toxicants that interfere Shh pathway.
3T3 Gli1-Luc cells were dispensed at 2,000 per well in 5uL of culture medium into white solid bottom 1536-well plates (Greiner Bio-One, Monroe, NC) using a Multidrop Combi (Thermo Scientific, Waltham, MA) dispenser. The assay plates were incubated at 37 C and 5% CO2 for 4hr, and then 23nL of compounds dissolved in DMSO and positive control were transferred using a Pintool station (Wako, San Diego, CA). The assay plates were incubated at 37C and 5% CO2 for 24hr. For luciferase read, 4uL of Amplite Luciferase reporter gene assay reagent (AAT Bioquest, Inc. Sunnyvale, CA) was added to each well of the assay plates using Flying Reagent Dispenser (FRD, Aurora Discovery, San Diego, CA) and incubated at room temperature for 30min. The luminescence signal was measured using a ViewLux plate reader (Perkin Elmer, Shelton, CT).
On the % scale 0 is the no-effect control and ±100 the full control effect.

For Nc1c[n+](N2CCOCC2)no1, which outcome is on record?
The outcome was “inactive”.

For CCOC(=O)c1ccc(C)cc1, which outcome is on record?
The outcome was “inactive”.

For CN1CC(=O)NC1=N, which outcome is on record?
The outcome was “inactive”.

Which outcome does the source give for CC(C)CNCC(C)C here?
The outcome was “inactive”.

Which outcome does the source give for O=c1n(CCO)c(=O)n(CCO)c(=O)n1CCO here?
Its outcome is “inactive”.

For CN1N=C(C(N)=O)CCC1=O, which outcome is on record?
Its outcome is “inactive”.

Which outcome does the source give for N=c1nc(N2CCCCC2)cc(N)n1O here?
The outcome was “inactive”.

With CCOC(=O)CC(C)=O as the compound, how does the outcome read?
The outcome was “inactive”.

With O=C(O)CN(CCOCCOCCN(CC(=O)O)CC(=O)O)CC(=O)O as the compound, how does the activity change read?
Its activity change is -0.0947% [at 0.349 µM] (inactive).

For CC/C=C\CC/C=C/CO, which outcome is on record?
The outcome was “inactive”.

With NS(=O)(=O)c1ccccc1Cl as the compound, how does the outcome read?
The outcome was “inactive”.

With Cc1sccc1Br as the compound, how does the outcome read?
The outcome was “inactive”.

With CC(C)(C)c1ccc(O)c(O)c1 as the compound, how does the outcome read?
The outcome was “inactive”.

Which outcome does the source give for COC(=O)[C@@H](N)Cc1ccc(O)c(O)c1 here?
The outcome was “inactive”.

For O=C1CCCCCCCCCCCN1, which outcome is on record?
Its outcome is “inactive”.

Which outcome does the source give for Nc1cc(=O)[nH]c(N)n1 here?
Its outcome is “inactive”.

Which outcome does the source give for O=C(c1ccccc1)C1CCCCC1 here?
Its outcome is “inactive”.

For CN1CCN(c2cc3c(cc2F)c(=O)c(C(=O)O)cn3-c2ccc(F)cc2)CC1, which outcome is on record?
Its outcome is “inactive”.

For CCOC(=O)c1cccc(N)c1, which outcome is on record?
Its outcome is “inactive”.

Which outcome does the source give for C=C1CC[C@H]2C[C@@H]1C2(C)C here?
Its outcome is “inactive”.

With O=C(O)CCCl as the compound, how does the outcome read?
Its outcome is “inactive”.

For Cc1cccc(C)c1NC(=O)C(C)N (stereo not given), which outcome is on record?
Its outcome is “inactive”.

For CCc1cccc2c(CCO)c[nH]c12, which outcome is on record?
The outcome was “inactive”.

With N[C@H]1CN(c2c(F)cc3c(=O)c(C(=O)O)cn(C4C[C@H]4F)c3c2Cl)CC12CC2 (stereo not given in full) as the compound, how does the outcome read?
The outcome was “inactive”.

For COC(=O)CCSCCC(=O)OC, which outcome is on record?
The outcome was “inactive”.

Which outcome does the source give for ClC(Cl)(Br)Br here?
Its outcome is “inactive”.

Which outcome does the source give for COC(=O)NN here?
The outcome was “inactive”.

Which outcome does the source give for CO/N=C(/C(=O)N[C@@H]1C(=O)N2C(C(=O)OCOC(=O)C(C)(C)C)=C(C)CS[C@H]12)c1csc(N)n1 here?
Its outcome is “inactive”.

Which outcome does the source give for O=C(CCCN1CCC(O)(c2cccc(C(F)(F)F)c2)CC1)c1ccc(F)cc1 here?
Its outcome is “inactive”.

Which outcome does the source give for CC(C)(C)NCCNC(C)(C)C here?
The outcome was “inactive”.

Which outcome does the source give for CCCC(=O)O[C@]1(C(=O)CO)CC[C@H]2[C@@H]3CCC4=CC(=O)CC[C@]4(C)[C@H]3[C@@H](O)C[C@@]21C here?
Its outcome is “inactive”.

With CCc1ccc(O)c(OC)c1 as the compound, how does the outcome read?
The outcome was “inactive”.

For NC(=O)c1cn(Cc2c(F)cccc2F)nn1, which outcome is on record?
Its outcome is “inactive”.

For OCCCC1CCCCC1, which outcome is on record?
Its outcome is “inactive”.

Which outcome does the source give for C=CCS(=O)(=O)O here?
The outcome was “inactive”.

Which outcome does the source give for O=C(O)COc1nn(Cc2ccccc2)c2ccccc12 here?
Its outcome is “inactive”.

For CC(C)(O)C(=O)c1ccccc1, which outcome is on record?
Its outcome is “inactive”.

With CCS(=O)(=O)c1ccc(OC)c(C(=O)OC)c1 as the compound, how does the outcome read?
Its outcome is “inactive”.

With Cc1ccc(Cl)cc1Cl as the compound, how does the outcome read?
The outcome was “inactive”.

For Cc1cc(O)cc2c1O[C@](C)(CCC[C@H](C)CCC[C@H](C)CCCC(C)C)CC2, which outcome is on record?
The outcome was “inactive”.
